Screens: PubChem BioAssay, National Center for Advancing Translational Sciences (NCATS)
Rows were chosen to be rich in hits. Some 8.5% of all compounds tested hit in one or more screens of this group.
JMJD2E inh = blocks human JMJD2E demethylase activity; 230,000 tested, 1.6% active; Potency, µM (top dose mostly 57.1 µM), for the others: at the highest dose activity change, negative = inhibition, hits mostly inhibitors; JMJD2E catalytic domain, FDH-coupled NADH fluorescence (FDH is formaldehyde dehydrogenase); B2RXH2; active = well fitted inhibition curve with a large enough effect, not every such curve was filed as active; inconclusive = small, poorly fitted or top-dose-only effect, or another doubt; inactive = no such curve, though single readings can be large or run the other way;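 note: potency is the fitted concentration of half-maximal effect; 0% = wells with enzyme and -100% = buffer wells without enzyme; nearly all actives have a fitted effect of over 50% in size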
Target sequence (B2RXH2 1-337 limits assumed): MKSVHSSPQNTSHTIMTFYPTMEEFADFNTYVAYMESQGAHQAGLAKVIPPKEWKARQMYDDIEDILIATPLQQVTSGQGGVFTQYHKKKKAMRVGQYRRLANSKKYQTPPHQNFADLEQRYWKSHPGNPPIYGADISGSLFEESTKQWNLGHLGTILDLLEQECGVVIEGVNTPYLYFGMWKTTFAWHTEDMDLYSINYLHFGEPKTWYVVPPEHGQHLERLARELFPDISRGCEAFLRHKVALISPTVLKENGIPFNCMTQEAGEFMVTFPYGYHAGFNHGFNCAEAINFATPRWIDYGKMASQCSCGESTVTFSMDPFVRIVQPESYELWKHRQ
ALDH1A1 inh = blocks purified human ALDH1A1 activity; P00352; Purified ALDH1A1, NADH fluorescence, propionaldehyde substrate; Potency, µM (series often up to 75.3 µM), inactives show at the highest dose activity, negative = inhibition, hits mostly inhibitors; 220,000 tested, 7.3% active; active = well fitted inhibition curve with a large enough effect, not every such curve was filed as active; inconclusive = small, poorly fitted or top-dose-only effect, or another doubt; inactive = no such curve, though single readings can be large or run the other way;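 note: potency is the fitted concentration of half-maximal effect; plate controls were no enzyme wells and a reference inhibitor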
NPSR antag = neuropeptide S receptor (human) antagonism, cAMP. Q6W5P4. CHO-NPSR cells, cAMP TR-FRET, antagonist mode. Potency, µM (series often up to 38.3 µM), for the others: at the top dose activity change, negative = inhibition, hits mostly inhibitors. 220,000 tested, 1% active. AID 1461; note: potency is the fitted concentration of half-maximal effect; nearly all actives have a fitted effect of over 50% in size
Target sequence (Q6W5P4 whole entry, looked up): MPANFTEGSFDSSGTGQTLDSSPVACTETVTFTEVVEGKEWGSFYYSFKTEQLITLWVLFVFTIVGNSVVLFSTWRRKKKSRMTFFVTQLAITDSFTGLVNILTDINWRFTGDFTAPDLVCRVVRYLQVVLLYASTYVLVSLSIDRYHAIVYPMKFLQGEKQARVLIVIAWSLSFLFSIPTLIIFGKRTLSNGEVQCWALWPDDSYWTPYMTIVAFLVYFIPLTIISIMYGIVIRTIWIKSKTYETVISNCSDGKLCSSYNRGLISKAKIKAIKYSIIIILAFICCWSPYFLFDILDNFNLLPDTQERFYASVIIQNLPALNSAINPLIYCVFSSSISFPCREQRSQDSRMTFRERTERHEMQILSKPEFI
Sfp inh = blocks B. subtilis Sfp PPTase activity. Biochemical Sfp PPTase activity, qHTS. Potency, µM, without a hit: largest response in the series, negative = inhibition, most hits filed as inhibitors. 310,000 tested, 3.5% active;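 note: the enzyme is Sfp with the accession as filed and its product quenches rhodamine fluorescence; potency is the fitted concentration of half-maximal effect; 0% = enzyme reaction without inhibitor and -100% = no enzyme wells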
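After 15 min at room temperature with compound, 15 nM Sfp received 5 uM rhodamine-CoA plus 12.5 uM BHQ-2-ybbR (50 mM Hepes pH 7.6, 10 mM MgCl2). Rate came from the fluorescence difference over 30 min, ex 525/em 598 nm.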
FBPA coupling cs = coupling enzyme interference in Giardia aldolase counter-screen. coupling enzyme system counterscreen, AmpLite Red fluorescence. activity change, negative = inhibition, % at 58.2 µM, hits read low. 290,000 tested, 0.67% active; in the data active = activity change below about -30%
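Compounds tested against the coupling enzymes alone at 57.5 uM final; readout was AmpLite Red fluorescence (525/598 nm) after 20 min at RT.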
RGS12 GoLoco inh = inhibitors of human Gai1-RGS12 GoLoco interaction (red fluorophore); P63096; 230,000 tested, 0.44% active; Potency, µM (series often up to 61.6 µM), without a hit: at the top dose activity, negative = inhibition, actives largely listed as inhibitors; Gai1:RGS12 GoLoco peptide FP, rhodamine, 10 min; active = well fitted inhibition curve with a large enough effect, not every such curve was filed as active; inactive = no such curve, though single readings can be large or run the other way; note: potency is the fitted concentration of half-maximal effect; nearly all actives have a fitted effect of over 30% in size
Starred values were filed as active, the others as inactive; [ ] = remark or other dose. Unless noted, calls come from the whole dose curve; as a rule, active = well fitted curve in the direction sought with a large enough effect; inconclusive = small, poorly fitted or top-dose-only effect, or another doubt; inactive = no such curve, though single readings can be large; an effect the other way counts as inactive or inconclusive. Unless noted, % is set by controls: 0 for no effect and ±100 for the full control effect.

What do the screens show for `Cc1nnc(SCC2=C(C(=O)O)N3C(=O)C(NC(=O)Cn4nc(C(F)F)cc4C)C3SC2)s1` (stereo unspecified)?
JMJD2E inh: -8.0%; ALDH1A1 inh: -8.1%; NPSR antag: 5.2%; Sfp inh: 79.4µM*; FBPA coupling cs: 2.2; RGS12 GoLoco inh: -11.2%

Results for S=C(NCc1ccco1)N1CCN(Cc2ccco2)CC1 ?
JMJD2E inh: -4.0%; ALDH1A1 inh: -7.4%; NPSR antag: -1.5%[46.1 µM]; Sfp inh: -29.6%; FBPA coupling cs: 1.8; RGS12 GoLoco inh: 7.0%

Results for C[C@H]1[C@H](C)CC[C@]2(C(=O)O)CC[C@]3(C)C(=CC[C@H]4[C@]3(C)C[C@@H](O)C3[C@](C)(CO)[C@H](O)[C@@H](O)C[C@]34C)[C@H]12 (stereo partly specified) ?
ALDH1A1 inh: -10.2%[13.5 µM]; RGS12 GoLoco inh: 3.8%[14.2 µM]

What do the screens show for `COc1ccc(OC)c(-n2nnnc2SCC(=O)NCCc2ccccc2)c1`?
JMJD2E inh: 0.7%; ALDH1A1 inh: 1.26µM*; NPSR antag: -9.9%[46.1 µM]; Sfp inh: -7.4%; FBPA coupling cs: 8.6; RGS12 GoLoco inh: 5.1%

Results for Cc1ccc(-n2nnc3c(SCC(=O)NCc4ccco4)ncnc32)cc1 ?
JMJD2E inh: -0.8%; ALDH1A1 inh: -0.3%; NPSR antag: -4.8%[46.1 µM]; Sfp inh: -10.5%; FBPA coupling cs: -1.1; RGS12 GoLoco inh: -0.6%

How did CCCCCCn1c(SCC(C)C)nc2c1c(=O)[nH]c(=O)n2C do in these assays?
JMJD2E inh: 7.0%; ALDH1A1 inh: -1.1%; NPSR antag: 6.5%[46.1 µM]; Sfp inh: 7.2%; FBPA coupling cs: 0.0; RGS12 GoLoco inh: -10.1%

Results for Cn1c(=O)c2c(nc(N/N=C/c3cccs3)n2C)n(C)c1=O ?
JMJD2E inh: 0.8%; ALDH1A1 inh: 2.4%; NPSR antag: 44.8%; Sfp inh: -6.2%; FBPA coupling cs: -9.3; RGS12 GoLoco inh: 4.1%

What do the screens show for `O=C(CSc1nnc(Cn2nnc(-c3ccccc3)n2)n1-c1ccccc1)Nc1ccc(F)cc1`?
JMJD2E inh: 1.3%; ALDH1A1 inh: inconclusive; NPSR antag: -20.1%[46.1 µM]; Sfp inh: 19.0%; FBPA coupling cs: 4.1; RGS12 GoLoco inh: 6.9%

How did O=C(CN1CCN(CC(=O)Nc2ccccc2F)CC1)Nc1ccc2c(c1)OCCO2 do in these assays?
JMJD2E inh: -3.8%; ALDH1A1 inh: 28.2µM*; NPSR antag: -9.8%; Sfp inh: 23.6%; FBPA coupling cs: 1.1; RGS12 GoLoco inh: 11.7%

Results for O=S1(=O)CC=C(CSC(=S)NC2CCS(=O)(=O)C2)C1 (stereo unspecified) ?
JMJD2E inh: -1.5%; ALDH1A1 inh: 18.9µM*; NPSR antag: 19.8%; Sfp inh: inconclusive; FBPA coupling cs: 0.4; RGS12 GoLoco inh: 5.8%

Results for CCOc1ccc(C(=O)NCC(=O)NCC2CCCCC2)cc1OCC ?
Sfp inh: 14.0%; FBPA coupling cs: 2.4

What do the screens show for `O=C(O)COc1cccc2nsnc12`?
JMJD2E inh: 20µM*; ALDH1A1 inh: inconclusive; NPSR antag: -4.6%[46.1 µM]; Sfp inh: -5.7%; FBPA coupling cs: 1.1; RGS12 GoLoco inh: -10.6%

What do the screens show for `C=CCn1cc(/C=N/N2C(=O)C3C4C=CC(C4)C3C2=O)c2ccccc21` (stereo unspecified)?
JMJD2E inh: 14.7%; ALDH1A1 inh: 25.1µM*; NPSR antag: -6.4%; Sfp inh: 2.6%; FBPA coupling cs: -5.5; RGS12 GoLoco inh: 15.6%

What do the screens show for `Cc1cc(/C=C2/NC(=O)NC2=O)c(C)n1-c1ccc(N2CCOCC2)cc1`?
JMJD2E inh: inconclusive; ALDH1A1 inh: inconclusive; NPSR antag: -26.7%; Sfp inh: -0.7%; FBPA coupling cs: -1.7; RGS12 GoLoco inh: 5.6%

How did Cc1cc(NC(=O)c2ccc(Cl)cc2Cl)n(CCC#N)n1 do in these assays?
JMJD2E inh: 4.6%; ALDH1A1 inh: -1.2%; NPSR antag: 2.2%; Sfp inh: 6.4%; FBPA coupling cs: 3.0; RGS12 GoLoco inh: -3.3%

How did CCOC(=O)c1ccc(C#Cc2ccc3c(c2)C(C)(C)CCS3)nc1 do in these assays?
Sfp inh: -14.2%

Results for NNC(=O)CSc1nc(-c2ccccc2)nc2c1CCCC2 ?
JMJD2E inh: 5.1%; ALDH1A1 inh: 2µM*; NPSR antag: -1.3%; Sfp inh: 6.0%; FBPA coupling cs: 1.0; RGS12 GoLoco inh: 5.5%

What do the screens show for `c1cc(SSc2ccncc2)ccn1`?
Sfp inh: 35.5µM*; FBPA coupling cs: -1.0

Results for O=C(O)/C=C/C(=O)Nc1ccc(SC(F)(F)C(F)(F)C(F)(F)F)cc1 ?
JMJD2E inh: -21.1%; ALDH1A1 inh: 28.2µM*; NPSR antag: -10.6%; Sfp inh: 21.6%; FBPA coupling cs: 17.4; RGS12 GoLoco inh: 3.7%

What do the screens show for `c1ccc2c(c1)OCC(c1nnc3sc(-c4ccc5c(c4)OCO5)nn13)O2` (stereo unspecified)?
JMJD2E inh: inconclusive; ALDH1A1 inh: inconclusive; NPSR antag: -23.5%[46.1 µM]; Sfp inh: 25.1µM*; FBPA coupling cs: 0.3; RGS12 GoLoco inh: -6.0%

What do the screens show for `COc1ccc(C)cc1-n1nnnc1SCc1nc2ccccc2s1`?
JMJD2E inh: -2.5%; ALDH1A1 inh: 11.2µM*; NPSR antag: -18.5%[46.1 µM]; Sfp inh: inconclusive; FBPA coupling cs: -1.8; RGS12 GoLoco inh: 12.3%

Results for Cc1ccc(-c2csc3nc(C)n(N)c(=O)c23)o1 ?
JMJD2E inh: -6.7%; ALDH1A1 inh: 7.5%; NPSR antag: -2.0%[46.1 µM]; Sfp inh: -7.4%; FBPA coupling cs: -3.2; RGS12 GoLoco inh: 3.2%

What do the screens show for `COc1ccc(C)cc1NC(=O)CN1CCN(C/C=C/c2ccccc2)CC1`?
JMJD2E inh: -3.9%; ALDH1A1 inh: -3.7%; NPSR antag: -19.6%[46.1 µM]; Sfp inh: 89.1µM*; FBPA coupling cs: -5.0; RGS12 GoLoco inh: 4.7%

How did O=c1c2cc(-c3ccccc3)sc2nc2n1CCC2 do in these assays?
JMJD2E inh: 35.5µM*; ALDH1A1 inh: inconclusive; NPSR antag: -0.8%; Sfp inh: 13.2%; FBPA coupling cs: 0.8; RGS12 GoLoco inh: -0.1%

What do the screens show for `CCN1C(=O)C2(C(C(=O)c3ccc(C)o3)=C(O)C(=O)N2CCCN2CCOCC2)c2ccccc21` (stereo unspecified)?
JMJD2E inh: -5.5%; ALDH1A1 inh: inconclusive; NPSR antag: -8.1%[46.1 µM]; Sfp inh: 2.51µM*; FBPA coupling cs: -11.1; RGS12 GoLoco inh: -32.6%

What do the screens show for `CC(=O)OC1=C(C#N)Cn2ccc3cccc1c32`?
JMJD2E inh: inconclusive; ALDH1A1 inh: inconclusive; NPSR antag: 5.5%[46.1 µM]; Sfp inh: -1.7%; FBPA coupling cs: -40.9*; RGS12 GoLoco inh: 1.2%

Results for CC(NC(=O)c1ccco1)C(=O)N1CCCCC1 (stereo unspecified) ?
Sfp inh: 6.3%

How did O=C(NCc1nnc2c(C(F)(F)F)cc(Cl)cn12)c1ccco1 do in these assays?
Sfp inh: 25.6%; FBPA coupling cs: 0.8

What do the screens show for `O=C(C[n+]1ccc(C(=O)NCc2ccccc2)cc1)c1ccc2c(c1)OCCO2`?
JMJD2E inh: inconclusive; ALDH1A1 inh: 3.55µM*; NPSR antag: 1.3%; Sfp inh: -3.0%; FBPA coupling cs: -1.4; RGS12 GoLoco inh: 7.4%
